Molecules are shown by their SMILES. About 83,000 compounds went through this panel and 20% of them were active in at least one assay; those are over-represented in the sample as a whole.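 Testing used 96-well plates and a 48-hour single-concentration exposure. Example: -40 means 40% of the starting cells died.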 The source made the active and inactive calls. How the source made its calls: active means growth percent below 10; inactive means the rest.

The subject of one experiment is SN12C renal. Put plainly: NCI-60 one-dose screen, 48 h (100 = growth as untreated, 0 = no growth, -100 = all killed). The settings on record: 10 µM unless noted.
Turning to `Nc1nc(Cl)cc(Cl)n1`, the growth was 110% (inactive).
Same read-out and setting: with `CCCCCCCCCCCCCCCCOc1ccccc1NC(=O)CC(C)=O` the figure was 63.9% (inactive); with `Cc1cc(Cc2ccccc2)c(O)c(Cc2ccccc2)c1`, 79.7% (inactive).
Still for that read-out and setting: with `Nc1cc(N)ncn1` the figure was 97.1% (inactive).
Same read-out and setting: with `CC(C)(C)NCCC(O)c1cc(C(F)(F)F)nc2c(C(F)(F)F)cccc12` (centres undefined) the figure was 84.7% (inactive).
For `C=C(OC(C)=O)c1ccccc1`, the growth is 96% (inactive).
Same read-out and setting: with `O=Cc1c(O)c2ccccc2[nH]c1=O` the figure was 92.3% (inactive); with `CN=S(=O)(OCCCCCOS(=O)(=NC)c1ccc(C)cc1)c1ccc(C)cc1` (centres undefined), 95.1% (inactive); with `CCOC(=O)c1c(C)[nH]c(C)c1C=O`, 95.8% (inactive).
Same read-out and setting: in the case of `O=C(NCc1ccccc1)/C(=C/c1ccccc1)NC(=O)c1ccccc1` it was 100% (inactive); in that of `O=c1cc(Cl)nc2ccccn12`, 102% (inactive); in that of `Oc1cc(O)c2c(c1)O[C@H](c1ccc(O)c(O)c1)[C@@H](O)C2`, 102% (inactive).
On the same count and under the same terms, in the case of `CCOP(=O)(NC(c1ccccc1)c1ccccc1)OCC` it was 146% (inactive).
In the case of `Cc1ccc2nc(N)nnc2c1`, the growth was 98.4% (inactive).
Same read-out and setting: with `Cc1ccc(S(N)(=O)=O)cc1Cl` the figure was 106% (inactive); with `Nc1cc2ccccc2c(O)c1O`, -22.3% (active); with `CC(C)N1CC(=O)N2CSCC2C1=O` (centres undefined), 107% (inactive).
The same measure, in the same setting: in the case of `CCOC(=N)CC(=O)Nc1cccc(C)c1Cl` it was 98.6% (inactive).
Still for that read-out and setting: with `Cc1cc2c(C(C)C)c(O)c(O)c(C=Nc3ccccc3[N+](=O)[O-])c2c(O)c1-c1c(C)cc2c(C(C)C)c(O)c(O)c(C=Nc3ccccc3[N+](=O)[O-])c2c1O` the figure was 84.9% (inactive); with `Cc1cc(C(=O)NN)c(C#N)c(=O)[nH]1`, 88.4% (inactive); with `COC1OC(CO)C(OC)C(O)C1O` (centres undefined), 104% (inactive).
As for `CCOC(=O)/C(O)=C(\C=N\C(=S)Nc1ccc(Cl)c(Cl)c1)C(=O)OCC`, the growth was 93.4% (inactive).
For the compound `O=C(c1ccccc1)c1ccc(-c2ccc(O)cc2)cc1`, the growth was 83.2% (inactive).
As for `CC(=O)C1C(=O)C(=O)N(c2cccc([N+](=O)[O-])c2)C1=O` (centres undefined), the growth is 101% (inactive).
As for `CCOC(OCC)C(=O)c1ccccc1`, the growth was 101% (inactive).
Same read-out and setting: with `Cc1ccc(O)c(N)c1` the figure was 107% (inactive); with `COC(=O)c1ccccc1C(=O)c1c(C)cc(C)cc1C`, 99.9% (inactive).
Still for that read-out and setting: with `COc1cc(-c2ccc(NC(=O)CC(C)=O)c(OC)c2)ccc1NC(=O)CC(C)=O` the figure was 104% (inactive).
On the same count and under the same terms, in the case of `Oc1cccc(CNC2CCCCC2)c1` it was 106% (inactive).
For the compound `COc1ccc(C(=O)C(=O)c2ccccc2)cc1`, the growth was 98.7% (inactive).
Take `CSc1cnc2ccccc2n1`: the growth is 94.4% (inactive).
Same read-out and setting: with `Nc1ccc2c(c1)Cc1cc(N)c(N)cc1-2` the figure was 93.3% (inactive); with `CCCCN(C(=O)CC)c1ccccc1`, 99.3% (inactive); with `Nc1c(Br)cc(O)c2c1C(=O)c1ccccc1C2=O`, 80.9% (inactive).
Same read-out and setting: with `CC(=O)N(C(C)=O)c1ccc(C)cc1` the figure was 96.1% (inactive).
Regarding `Cc1cc(CC(=O)NCCO)n(CCO)c(=O)c1`, the growth is 103% (inactive).
Turning to `CCOC(=O)c1ccc(NC(C)=O)o1`, the growth is 95.1% (inactive).

In another experiment the test system is UO-31 renal. The description is as above. Particulars: 10 µM unless noted.
`Nc1nc(Cl)cc(Cl)n1`: the growth was 95.2% (inactive).
On the same count and under the same terms, in the case of `CCCCCCCCCCCCCCCCOc1ccccc1NC(=O)CC(C)=O` it was 25.8% (inactive).
Same read-out and setting: in the case of `Cc1cc(Cc2ccccc2)c(O)c(Cc2ccccc2)c1` it was 64.6% (inactive); in that of `Nc1cc(N)ncn1`, 94% (inactive); in that of `CC(C)(C)NCCC(O)c1cc(C(F)(F)F)nc2c(C(F)(F)F)cccc12` (centres undefined), 45.7% (inactive).
Same read-out and setting: in the case of `C=C(OC(C)=O)c1ccccc1` it was 101% (inactive).
Consider `O=Cc1c(O)c2ccccc2[nH]c1=O`, for which the growth was 81.6% (inactive).
As to `CN=S(=O)(OCCCCCOS(=O)(=NC)c1ccc(C)cc1)c1ccc(C)cc1` (centres undefined), the growth was 49.4% (inactive).
In the case of `CCOC(=O)c1c(C)[nH]c(C)c1C=O`, the growth was 104% (inactive).
The same measure, in the same setting: in the case of `O=C(NCc1ccccc1)/C(=C/c1ccccc1)NC(=O)c1ccccc1` it was 92% (inactive); in that of `O=c1cc(Cl)nc2ccccn12`, 84% (inactive).
The same measure, in the same setting: in the case of `Oc1cc(O)c2c(c1)O[C@H](c1ccc(O)c(O)c1)[C@@H](O)C2` it was 89.5% (inactive); in that of `CCOP(=O)(NC(c1ccccc1)c1ccccc1)OCC`, 84.4% (inactive); in that of `Cc1ccc2nc(N)nnc2c1`, 87.5% (inactive).
The same measure, in the same setting: with `Cc1ccc(S(N)(=O)=O)cc1Cl` the figure was 94.5% (inactive).
For `Nc1cc2ccccc2c(O)c1O`, the growth was 55.2% (inactive).
The same measure, in the same setting: with `CC(C)N1CC(=O)N2CSCC2C1=O` (centres undefined) the figure was 96.5% (inactive); with `CCOC(=N)CC(=O)Nc1cccc(C)c1Cl`, 70.5% (inactive).
For `Cc1cc2c(C(C)C)c(O)c(O)c(C=Nc3ccccc3[N+](=O)[O-])c2c(O)c1-c1c(C)cc2c(C(C)C)c(O)c(O)c(C=Nc3ccccc3[N+](=O)[O-])c2c1O`, the growth was 84% (inactive).
Same read-out and setting: with `Cc1cc(C(=O)NN)c(C#N)c(=O)[nH]1` the figure was 88.3% (inactive); with `COC1OC(CO)C(OC)C(O)C1O` (centres undefined), 92.5% (inactive).
On the same count and under the same terms, in the case of `CCOC(=O)/C(O)=C(\C=N\C(=S)Nc1ccc(Cl)c(Cl)c1)C(=O)OCC` it was 70.9% (inactive); in that of `O=C(c1ccccc1)c1ccc(-c2ccc(O)cc2)cc1`, 45.2% (inactive); in that of `CC(=O)C1C(=O)C(=O)N(c2cccc([N+](=O)[O-])c2)C1=O` (centres undefined), 105% (inactive).
On the same count and under the same terms, with `CCOC(OCC)C(=O)c1ccccc1` the figure was 82.6% (inactive); with `Cc1ccc(O)c(N)c1`, 87.9% (inactive).
Regarding `COC(=O)c1ccccc1C(=O)c1c(C)cc(C)cc1C`, the growth is 92.9% (inactive).
Same read-out and setting: in the case of `COc1cc(-c2ccc(NC(=O)CC(C)=O)c(OC)c2)ccc1NC(=O)CC(C)=O` it was 86.3% (inactive); in that of `Oc1cccc(CNC2CCCCC2)c1`, 86.6% (inactive); in that of `COc1ccc(C(=O)C(=O)c2ccccc2)cc1`, 95.3% (inactive).
Take `CSc1cnc2ccccc2n1`: the growth is 78.4% (inactive).
On the same count and under the same terms, in the case of `Nc1ccc2c(c1)Cc1cc(N)c(N)cc1-2` it was 91.4% (inactive); in that of `CCCCN(C(=O)CC)c1ccccc1`, 86.7% (inactive); in that of `Nc1c(Br)cc(O)c2c1C(=O)c1ccccc1C2=O`, 85.1% (inactive).
Still for that read-out and setting: with `CC(=O)N(C(C)=O)c1ccc(C)cc1` the figure was 92.4% (inactive).
On the same count and under the same terms, with `Cc1cc(CC(=O)NCCO)n(CCO)c(=O)c1` the figure was 94.4% (inactive); with `CCOC(=O)c1ccc(NC(C)=O)o1`, 87.4% (inactive).

Source of the values: PubChem BioAssay (NCI).
